Screening results deposited in PubChem by several laboratories.
rCAG RNA binder = binds r(CAG) RNA repeats | r(CAG) RNA repeat, TO-PRO-1 dye displacement fluorescence | inhibition, % at 3 µM | 370,000 compounds, 1.3% hits | AID 651821;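 active means inhibition above the plate cutoff, the mean of all test compounds on that plate plus 3 SD, cut at about 35% in these data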;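 further: higher means more dye released from RNA so lower well fluorescence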
Pemphigus Ab inh = human desmoglein-3 autoantibody binding inhibition; P32926; DSG3-coupled beads, scFv-anti-DSG3-GFP binding, flow cytometry; hits give low values; binding (percent of control), % at 10 µM; 310,000 compounds, 0.48% hits;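 active means binding more than 3 SD below its plate's average and above zero; inconclusive means below that plate limit but binding exactly zero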;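 further: hits lower antibody fragment binding to DSG3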
Target sequence (P32926 whole entry, looked up, the tested form may be a part): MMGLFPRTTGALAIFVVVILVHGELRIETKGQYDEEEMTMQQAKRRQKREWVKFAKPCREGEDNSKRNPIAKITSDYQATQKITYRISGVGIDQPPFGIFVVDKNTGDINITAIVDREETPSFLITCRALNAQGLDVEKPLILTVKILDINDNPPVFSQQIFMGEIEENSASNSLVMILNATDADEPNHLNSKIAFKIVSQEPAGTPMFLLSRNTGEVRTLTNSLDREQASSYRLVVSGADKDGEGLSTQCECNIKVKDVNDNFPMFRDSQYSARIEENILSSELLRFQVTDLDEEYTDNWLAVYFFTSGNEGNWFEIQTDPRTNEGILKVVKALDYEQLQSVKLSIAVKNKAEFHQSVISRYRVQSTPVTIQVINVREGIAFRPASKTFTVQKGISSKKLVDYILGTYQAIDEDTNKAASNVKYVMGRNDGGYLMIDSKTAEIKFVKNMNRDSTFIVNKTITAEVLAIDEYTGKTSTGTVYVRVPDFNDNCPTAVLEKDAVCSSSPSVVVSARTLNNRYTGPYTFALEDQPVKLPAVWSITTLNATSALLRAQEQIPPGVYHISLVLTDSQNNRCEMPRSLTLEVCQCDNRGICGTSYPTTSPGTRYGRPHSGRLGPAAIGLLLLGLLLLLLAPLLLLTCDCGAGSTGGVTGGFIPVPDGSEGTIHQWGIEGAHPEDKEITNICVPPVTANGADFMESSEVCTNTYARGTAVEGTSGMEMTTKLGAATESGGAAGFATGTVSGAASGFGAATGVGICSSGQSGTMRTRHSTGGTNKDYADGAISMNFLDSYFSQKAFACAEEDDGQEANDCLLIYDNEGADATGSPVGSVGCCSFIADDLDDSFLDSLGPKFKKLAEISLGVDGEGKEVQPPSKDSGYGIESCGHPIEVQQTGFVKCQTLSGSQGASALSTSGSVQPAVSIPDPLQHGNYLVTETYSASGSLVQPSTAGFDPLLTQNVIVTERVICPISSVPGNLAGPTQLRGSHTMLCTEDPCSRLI
NadD block = blocks S. aureus nicotinate mononucleotide adenylyltransferase; purified NadD enzyme, colorimetric absorbance read-out; inhibition, % at 20 µM; 360,000 compounds, 0.78% hits; AID 602399; in the data active means inhibition above about 26%
MsrA inhibitor = inhibits bovine methionine sulfoxide reductase A; purified bovine MsrA, absorbance read-out; AID 651718; 360,000 compounds, 0.75% hits; inhibition, % at 15.5 µM
bovine MsrA act = bovine methionine sulfoxide reductase A activation | purified bovine MsrA, absorbance read-out | AID 602163 | 360,000 compounds, 0.3% hits | activation, % at 10.6 µM; in the data active means activation above about 7.5%
DAGLB inhibitor = diacylglycerol lipase beta (human) inhibition | HEK293T DAGLB membrane lysate, EnzChek fluorogenic substrate | inhibition, % at 5.17 µM | 340,000 compounds, 0.059% hits; in the data active means inhibition above about 34%
DAGLB inh conf = DAGLB (human) inhibition, confirmation screen. shares compounds with DAGLB inhibitor. HEK293T DAGLB membrane lysate, EnzChek fluorogenic substrate. inhibition, % at 5.17 µM. 190 compounds, 73% hits;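 active means mean inhibition over triplicate wells above a set limit taken from the primary lipase screen, cut at about 34% in these data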
MsrA act confirm = bovine methionine sulfoxide reductase A activation confirmed. 1,000 compounds, 12% hits. AID 602270. shares compounds with bovine MsrA act. activation, % at 10.6 µM. purified bovine MsrA, absorbance read-out; in the data active means activation above about 4%;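 further: enzyme coupled to thioredoxin and thioredoxin reductase with NADPH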
NadD inh conf = NadD (S. aureus) inhibition, single concentration confirmation. shares compounds with NadD block. 2,000 compounds, 13% hits. inhibition, % at 20 µM. purified S. aureus NadD, colorimetric enzyme assay; in the data active means inhibition mostly above about 42%, no sharp cut-off; inactive means mostly below about 42%
MsrA conf = bovine MsrA inhibition, confirmed; shares compounds with MsrA inhibitor; purified bovine MsrA, absorbance read-out; inhibition, % at 15.5 µM; 2,300 compounds, 41% hits; AID 651822;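 further: coupled to thioredoxin reductase with NADPH and selenocystamine and DMSO as substrate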
rCAG binder conf = r(CAG) RNA repeat binding, confirmation; shares compounds with rCAG RNA binder; TO-PRO-1 dye displacement fluorescence; inhibition, % at 3 µM; 4,300 compounds, 70% hits; AID 652065;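 active means inhibition above a per-plate cutoff, the mean inhibition of sample wells plus 3 SD, cut at about 35% in these data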;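 further: loss of TO-PRO-1 fluorescence as compound displaces dye from 1x1 AA loop RNA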
DNA CAG counter = DNA CAG dye complex inhibition counter-screen; shares compounds with rCAG RNA binder; d(CAG) DNA oligo TO-PRO-1 dye displacement, fluorescence; inhibition, % at 3 µM; 4,300 compounds, 94% hits; AID 652068;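 active means inhibition above its plate's cutoff, the mean test-well inhibition plus 3 SD, cut at about 4.8% in these data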;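 further: hits displace the dye from DNA and so lower well fluorescence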
Numbers stand for hits; - = inactive; ? = inconclusive; . = no result given. Shown are actives, neighbours in structure and some others; about 3.2% of the full set was active somewhere. Unless noted, no stated cut-off is given here; in the data, active means inhibition above about 4.5%; inactive means the rest.

SMILES | rCAG RNA binder | Pemphigus Ab inh | NadD block | MsrA inhibitor | bovine MsrA act | DAGLB inhibitor | MsrA act confirm | others
O=c1c2cc3cc4c(cc3nc2ncn1Cc1cccnc1)OCO4 | - | . | . | . | . | . | .
O=[N+]([O-])c1ccccc1N/N=C/c1c[nH]c2ccccc12 | 37 | - | - | - | - | 58 | . | DAGLB inh conf=61;rCAG binder conf=-;DNA CAG counter=16
Nc1ccn(C2CSC(CO)O2)c(=O)n1 (stereo not drawn) | - | . | - | - | - | . | .
O=C(O)COc1ccccc1/C=N/Nc1ccc(S(=O)(=O)Nc2ccc(Cl)cc2)cc1[N+](=O)[O-] | 84 | - | - | - | - | 40 | . | DAGLB inh conf=40;rCAG binder conf=91;DNA CAG counter=70
COc1cc(OC)nc(Nc2nc(C(N)Cc3ccc(F)cc3)cs2)n1 (stereo not drawn) | - | . | - | - | - | . | .
CCC(c1nnnn1-c1ccc2c(c1)OCCO2)N1CCN(c2ccc(F)cc2)CC1 (stereo not drawn) | . | . | - | . | - | . | .
O=C1N/C(=N/O)S/C1=C/c1cccc([N+](=O)[O-])c1 | - | - | - | - | - | - | .
Oc1c(CN2CCOCC2)cc(CN2CCOCC2)c(O)c1O | - | - | - | - | - | - | .
COc1cc(/C=C2/C(=O)NN(c3ccc(Cl)c(Cl)c3)C2=O)cc([N+](=O)[O-])c1O | 99 | - | - | - | - | 38 | . | DAGLB inh conf=50;rCAG binder conf=66;DNA CAG counter=23
COc1cccc(-n2c(SCc3cc(=O)oc4cc(O)c(O)cc34)nc3ccccc3c2=O)c1 | 65 | - | 65 | - | - | 40 | . | DAGLB inh conf=-;rCAG binder conf=70;DNA CAG counter=33
COc1ccccc1Cc1c(-c2ccc(C)cc2)nc2ccc(Br)cn12 | - | . | - | - | - | . | .
CC(C)=CCC/C(C)=C/CN1CC(=O)N2[C@H](C[C@@]3(n4ccc5ccccc54)c4ccccc4N(S(=O)(=O)c4ccccc4)[C@@H]23)C1=O | - | . | . | . | . | . | .
O=C1C(=O)c2cccnc2-c2ncccc21 | - | . | 40 | - | 95 | . | 76
C/C(=N\Nc1cccc([N+](=O)[O-])c1)c1cc2ccccc2o1 | - | - | - | - | - | - | .
Cc1ccc(C2=CCN(C)C(=O)N2c2ccc([N+](=O)[O-])cc2)cc1 | - | . | . | . | . | . | .
O=C(O)CCC(=O)c1ccc(C2CCCCCC2)cc1 | - | . | - | - | 13 | . | -
COCCN1C(=O)c2cc(C(=O)Nc3ccc(OC)c(OC)c3)ccc2C1Nc1ccc(OC)c(OC)c1 (stereo not drawn) | - | - | - | - | 12 | - | -
CCOC(=O)N1C(=O)C[C@](Sc2ccc(OC)cc2)(C(=O)N(C)C)[C@H]1c1ccc(OC)cc1 | - | . | . | . | . | . | .
Cc1ccc(S(=O)(=O)Nc2ccc(O)c(Sc3ncn[nH]3)c2)cc1 | - | - | - | - | - | - | .
Cc1ccc(S(=O)(=O)N(CC(=O)NC2CC2)c2ccc(C)c(Cl)c2)cc1 | - | - | - | - | - | - | .
Oc1c(Cl)cc(Oc2cc(Cl)c(O)c(CN3CCOCC3)c2)cc1CN1CCOCC1 | - | - | - | - | 8.7 | - | -
CCOC1=C2[C@@H](CN(S(=O)(=O)c3ccc(C)cc3)[C@H]2c2ccc(CC)cc2)[C@H]2C(=O)N(C)C(=O)[C@H]2C1 | - | . | - | - | - | . | .
NC1=C(Cl)C(=O)c2ccc(S(N)(=O)=O)cc2C1=O | - | - | - | - | 24 | - | 14
Cc1ccc(S(=O)(=O)C[C@@H]2OC[C@H](CO)N2S(=O)(=O)c2ccc(C)cc2)cc1 | - | . | . | - | . | . | .
O=C(O)c1ccccc1NS(=O)(=O)c1ccc(N/N=C/c2ccc(O)c(O)c2)c([N+](=O)[O-])c1 | 92 | - | - | 4.8 | - | 52 | . | DAGLB inh conf=59;rCAG binder conf=91;DNA CAG counter=70
SMILES | rCAG RNA binder | Pemphigus Ab inh | NadD block | MsrA inhibitor | bovine MsrA act | DAGLB inhibitor | MsrA act confirm | others
CC(=O)Nc1ccc(NC(=O)c2cc(-c3ccccc3)nc3ccccc23)cc1 | - | - | - | - | - | - | .
Cc1[nH]n2c(=O)cc(-c3ccc([N+](=O)[O-])cc3)nc2c1-c1ccccc1 | 91 | - | 34 | - | - | 48 | . | DAGLB inh conf=42;NadD inh conf=51;rCAG binder conf=87;DNA CAG counter=63
CN(C)c1ccc(C=c2c3ccccc3n3c2cc(-c2ccccc2)[n+]3C)cc1 | - | . | - | - | 9.8 | - | -
COC(=O)[C@H]1C[C@@]2(n3ccc4ccccc43)c3ccccc3N[C@H]2N1 | - | . | . | . | . | . | .
CO/N=C/NC(=O)NOCc1ncc(C(F)(F)F)cc1Cl | - | - | - | - | - | - | .
COc1ccc(OC)c2nc3c(C(=O)NCCN(C)C)cccc3nc12 | - | - | - | - | 21 | - | 12
COc1cc(/C=C2\SC(=O)N(c3ccccc3Cl)C2=O)cc([N+](=O)[O-])c1O | 55 | - | - | - | - | 42 | . | DAGLB inh conf=38;rCAG binder conf=58;DNA CAG counter=18
CCC(c1nnnn1C(C)(C)C)N1CCN(C2CCCC2)CC1 (stereo not drawn) | - | . | - | - | 8.1 | - | -
CCCn1nc(C(=O)Nc2cccc(C(=O)OC)c2)c2ccccc2c1=O | - | - | - | - | - | - | .
Cc1cc2nc(-c3cccc(Cl)c3)c(Cc3ccccc3)n2c(C)c1Br | . | . | - | . | - | . | .
CCCn1c(=O)c2ccccc2n2c(SCC(=O)c3ccccc3)nnc12 | - | - | - | - | 12 | - | -
O=Nc1c(-c2c(O)[nH]c3cc(Br)ccc23)[nH]c2ccccc12 | 59 | . | - | - | - | 47 | . | DAGLB inh conf=59;rCAG binder conf=54;DNA CAG counter=36
Cc1ccc(C(=O)NN2C(=O)/C(=C/c3cn(C)c4ccccc34)SC2=S)cc1 | - | - | - | - | - | - | .
CCOC(=O)c1c(N)sc2c1CCC(C)C2 (stereo not drawn) | - | - | - | - | - | - | .
C#CCNC(=O)C[C@@H]1C[C@@]2(C(=O)OCC)CCCC=C2N(Cc2cccc3ccccc23)C1=O | - | . | - | - | - | . | .
Cn1c(-c2sccc2OCc2ccc(Cl)cc2Cl)n[nH]c1=S | - | - | - | - | 17 | - | -
Cn1cc(/C=C2\SC(=O)NC2=S)c2ccccc21 | 40 | - | - | 22 | - | 37 | . | DAGLB inh conf=54;MsrA conf=7.0;rCAG binder conf=-;DNA CAG counter=11
CC(C)COc1ccc(C/C(N)=N/n2cnnc2)cc1 | - | - | - | - | 8.0 | - | -
C=CCN1C(=O)[C@@H](CC(=O)NCCC(C)C)[C@]2(C(=O)OC)CCCCC=C12 | - | . | . | . | . | . | .
